The record followed here is PubChem BioAssay.

Activity calls are given as the source filed them. Unless noted, no rule for the calls is given here.

The nature of test [1]: kinase inhibitors against Plasmodium liver-stage infection, cell-based, known kinase inhibitor set, luminescence, hepatoma host viability (AID 624392).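 Also: infected cells incubated roughly two days before readout.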 The conditions noted are these: Plasmodium liver stage in hepatoma cells, luciferase luminescence, concentration not given here; liver cell % of control: measured here: host liver cell viability; parasite % of control: stronger effect = lower value.

The nature of test [2]: modulators of glucocorticoid suppression of NF-kB, cell-based, luciferase, IL-1B stimulus, dexamethasone (AID 624486).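 As to percent of negative control (+Dex): 100% = mean signal of vehicle control wells on the plate.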 As to conditions: NF-kB luciferase reporter, IL-1B + dexamethasone, luminescence; percent of negative control (+Dex): actives lie on both sides, concentration not given here; z-score: measured here: IL-1B alone, no Dex.
Test [3] can be described thus: kinase inhibitors altering Pseudomonas killing of worms, whole organism (AID 651566).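 Also: tested at 14 µM; sign flipped so higher z means a lower ratio.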 The conditions noted are these: C. elegans killed by P. aeruginosa, survival ratio.
The nature of test [4]: activators of macrophage pro-inflammatory response, cell-based, murine, luminescence (AID 652131). As to conditions: murine macrophage pro-inflammatory reporter, stronger effect = higher value.
The target of test [5] is Cellular tumor antigen p53 (Homo sapiens) (UniProt P04637). The experiment in a line: kinase inhibitors altering GFP-p53 stability in HPV16-positive cells, imaging, known kinase inhibitor set, EGFP/DsRed ratio (AID 1053116).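 Also: cells exposed to compounds for 24 h at 37 °C before reading.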 The conditions noted are these: stronger effect = higher value; EGFP object count: measured here: GFP-p53 positive objects count.
Test [6] in a line: IRF3 reporter activation in THP-1 macrophages, cell-based, PMA-stimulated THP-1, luminescence (AID 1053176). As to conditions: PMA-differentiated THP-1, IRF3 reporter luminescence; stronger effect = higher value.
Test [7] can be described thus: survival rescue of mitochondrial mutant cells in low glucose, primary screen, MELAS cybrids, Rieske KO mouse fibroblasts, CellTiter-Glo (AID 1508586;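 active = mean z-score across replicates of 1.96 or higher in either the MELAS or the Rieske mutant cell line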;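 also: z relative to plate mean and SD of compound and empty wells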). On the technique in general: ATP-based viability assays read luminescence as a measure of living cells.
[8] abbreviates: MELAS cybrid survival, CellTiter-Glo 48 h, stronger effect = higher value.
[9] abbreviates: Rieske KO mouse fibroblast survival, CellTiter-Glo 72 h.

Sequence of Cellular tumor antigen p53 (Homo sapiens) (P04637 whole entry, looked up): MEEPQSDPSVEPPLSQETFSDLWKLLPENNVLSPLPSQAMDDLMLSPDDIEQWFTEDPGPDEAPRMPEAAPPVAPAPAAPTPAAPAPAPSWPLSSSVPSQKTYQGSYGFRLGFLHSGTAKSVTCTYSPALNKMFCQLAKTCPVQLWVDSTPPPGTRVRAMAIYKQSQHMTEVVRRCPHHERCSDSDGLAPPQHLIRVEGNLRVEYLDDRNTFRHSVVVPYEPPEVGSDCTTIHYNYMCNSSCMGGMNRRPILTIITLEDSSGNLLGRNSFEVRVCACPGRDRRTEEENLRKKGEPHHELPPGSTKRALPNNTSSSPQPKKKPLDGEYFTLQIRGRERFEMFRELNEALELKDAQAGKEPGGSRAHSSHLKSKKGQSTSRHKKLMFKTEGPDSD

In test [1], `COc1cccc(-n2ncc3c(N/N=C/c4ccc(F)cc4)ncnc32)c1` displayed a liver cell % of control of 104%. Besides, the parasite % of control in test [1] was 96.2% (inactive). Also, the percent of negative control (+Dex) in test [2] was 93.5% (inactive). The z-score is 0.76 in test [2]; -1.12 (inactive) in test [3]; -0.343 (inactive) in test [4]; 1.48 (inactive) in test [7] (setting [8]); -0.0554 in test [7] (setting [9]). Moreover, the EGFP object count in test [5] was determined as 9. Also, the EGFP/DsRed ratio in test [5] is 0.197 (inactive). The fraction signal in test [6] is -0.0025 (inactive).

Regarding `O/N=C1/CCc2cc(-c3nc(C4CCNCC4)[nH]c3-c3ccncc3)ccc21`, the liver cell % of control in test [1] is 105%. Further, the parasite % of control in test [1] was 174% (inactive). The percent of negative control (+Dex) in test [2] was 128% (inactive). Moreover, the z-score in test [2] was 0.995; in test [3] it was 0.24 (inactive); in test [4], 3.12 (inactive); in test [7] (setting [8]) it was -1.26 (inactive); in test [7] (setting [9]), -0.635. For the same compound, the EGFP object count in test [5] came out at 1. Further, in test [5], the EGFP/DsRed ratio was 0.00487 (inactive). Besides, the fraction signal in test [6] is 0.001 (inactive).

In test [1], `CC1=C(C(=O)Nc2cc(Cl)c3[nH]ncc3c2)C(c2ccc(C(F)(F)F)cc2)CC(=O)N1` (stereo unspecified) showed a liver cell % of control of 106%. The parasite % of control in test [1] was 193% (inactive). Besides, the percent of negative control (+Dex) in test [2] was 73% (inactive). Further, the z-score in test [2] was -1.52; in test [3], -0.22 (inactive); in test [4], -0.455 (inactive); in test [7] (setting [8]), -0.0142 (inactive); in test [7] (setting [9]) it was -0.416. For the same compound, the EGFP object count in test [5] was found to be 2. In addition, the EGFP/DsRed ratio in test [5] was 0.126 (inactive). The fraction signal in test [6] was -0.01 (inactive).

In test [1], `O=C(Nc1ccc(Oc2ccc3nc(NC(=O)c4ccccc4)[nH]c3c2)cc1)Nc1cc(C(F)(F)F)ccc1F` registered a liver cell % of control of 151%. In addition, the parasite % of control in test [1] is 113% (inactive). The percent of negative control (+Dex) in test [2] is 102% (inactive). For the same compound, the z-score in test [2] is 0.635; in test [3] it was -0.485 (inactive); in test [4] it was -1.71 (inactive); in test [7] (setting [8]), 8.17 (active); in test [7] (setting [9]), 1.84. Also, in test [5], the EGFP object count came out at 2.5. Besides, the EGFP/DsRed ratio in test [5] is 0.0378 (inactive). Moreover, in test [6], the fraction signal was -0.006 (inactive).

For the compound `CC(C)c1ccc2c(N=Nc3ccc(S(N)(=O)=O)cc3)c(O)[nH]c2c1`, in test [1], the liver cell % of control came out at 93.4%. Also, in test [1], the parasite % of control is 160% (inactive). For the same compound, the percent of negative control (+Dex) in test [2] is 94% (inactive). The z-score in test [2] was 0.03; in test [3] it was 0.635 (inactive); in test [4], -0.919 (inactive); in test [7] (setting [8]), -0.58 (inactive); in test [7] (setting [9]) it was -0.254. The EGFP object count in test [5] is 4. Moreover, the EGFP/DsRed ratio in test [5] was 0.177 (inactive). For the same compound, in test [6], the fraction signal is -0.0065 (inactive).

In test [1], `CCn1c(-c2nonc2N)nc2c(C#CC(C)(C)O)ncc(OC3CCNCC3)c21` yielded a liver cell % of control of 78%. Besides, the parasite % of control in test [1] was 13.9% (active). Besides, the percent of negative control (+Dex) in test [2] is 89% (inactive). For the same compound, the z-score in test [2] is -0.435; in test [3] it was 0.17 (inactive); in test [4] it was 3.47 (inactive); in test [7] (setting [8]) it was -0.105 (inactive); in test [7] (setting [9]), -0.284. In test [5], the EGFP object count was found to be 10.5. Moreover, in test [5], the EGFP/DsRed ratio was 0.266 (inactive). Besides, the fraction signal in test [6] is 0.001 (inactive).
